These results are taken from PubChem BioAssay AID1211 (NMMLSC, 2008).

The assay deals with Estrogen receptor (Homo sapiens) (UniProt P03372). Put plainly: displacement of fluorescent estrogen from ERalpha – cell-based, Cos7 ERalpha-GFP, flow cytometry, primary screen (AID 1211).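 Note: 0% = DMSO vehicle wells and 100% = no E2-Alexa633 signal left.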 The conditions noted are these: fluorescent ligand competition, stronger effect = higher value.

Activity calls are given as the source filed them. The rule behind the calls is not given here.

Estrogen receptor (Homo sapiens), sequence (P03372 whole entry, looked up): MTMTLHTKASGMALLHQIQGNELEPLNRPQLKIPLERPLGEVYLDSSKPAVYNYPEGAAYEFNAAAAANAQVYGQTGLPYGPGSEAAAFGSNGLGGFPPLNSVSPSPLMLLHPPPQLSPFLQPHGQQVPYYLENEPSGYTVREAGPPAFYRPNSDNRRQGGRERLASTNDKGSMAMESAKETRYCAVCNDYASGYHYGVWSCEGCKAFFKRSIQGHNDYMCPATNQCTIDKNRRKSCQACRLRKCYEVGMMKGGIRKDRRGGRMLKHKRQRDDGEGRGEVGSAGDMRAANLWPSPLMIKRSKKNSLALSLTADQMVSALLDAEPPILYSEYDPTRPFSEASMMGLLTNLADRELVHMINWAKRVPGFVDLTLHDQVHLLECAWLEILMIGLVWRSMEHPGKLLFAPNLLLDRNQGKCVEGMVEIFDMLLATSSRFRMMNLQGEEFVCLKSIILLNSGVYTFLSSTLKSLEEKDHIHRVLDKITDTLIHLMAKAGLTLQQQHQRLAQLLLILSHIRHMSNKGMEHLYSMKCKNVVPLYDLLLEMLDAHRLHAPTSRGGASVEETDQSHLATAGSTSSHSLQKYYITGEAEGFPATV

Regarding `Cc1noc(C)c1COc1ccc(C(=O)OCC(=O)N2c3ccccc3NC(=O)C2(C)C)cc1`, the inhibition of ligand binding is 59% (inactive) (at 10 µM) and 16% (binding inhibition, at 0.1 µM).
For `Cc1c2cc(O)c(=O)cc-2oc2cc(O)c(O)cc12`, the inhibition of ligand binding is, setting by setting: (at 10 µM) 31% (inactive); (binding inhibition, at 0.1 µM) 51%.
The matching figures for `FC(F)(F)c1ccc2c(c1)C1C=CCC1C(c1ccncc1)N2` (stereo not given): 61% (inactive) and 27%.
On to `COC(=O)c1[nH]c2ccc(C)cc2c1NC(=O)CN1CCCc2ccccc21`, for which the inhibition of ligand binding was 49% (inactive) (at 10 µM) and 9% (binding inhibition, at 0.1 µM).
The matching figures for `O=C(COC(=O)CC1CCCC1)Nc1cc2c(cc1Cl)C(=O)c1ccccc1C2=O`: 37% (inactive) and 24%.
The matching figures for `COc1ccc2c(c1OC)C(=O)N1N=C(c3ccc(O)cc3)CC21` (stereo not given): 0% (inactive) and 30%.
With `CC(C)CC(=O)Nc1ccc(C(=O)COc2ccc(-c3nnco3)cc2)cc1`, the inhibition of ligand binding was 28% (inactive) (at 10 µM) and 23% (binding inhibition, at 0.1 µM).
The matching figures for `O=C1Nc2ccccc2SC(c2ccccc2)C1O` (stereo not given): 26% (inactive) and 46%.
The matching figures for `O=C(O)c1ccc2c(c1)-c1nc3ccccc3n1C2=O`: 32% (inactive) and 5%.
For `CCOc1cccc2cc(-c3cn4cc(C)ccc4n3)c(=O)oc12`, the inhibition of ligand binding runs as follows: (at 10 µM) 52% (inactive); (binding inhibition, at 0.1 µM) 29%.
As to `CCn1c(=NC(=O)c2ccc(N3C(=O)CCC3=O)cc2)sc2c(OC)ccc(OC)c21`, the inhibition of ligand binding was 66% (active) (at 10 µM) and 32% (binding inhibition, at 0.1 µM).
The matching figures for `Nc1ccc2nc(-c3cccnc3)[nH]c2c1`: 44% (inactive) and 26%.
The matching figures for `Oc1ccc(C2=Nn3c(nnc3-c3ccco3)SC2)cc1O`: 32% (inactive) and 27%.
With `CSC1=N/C(=C\c2ccc(Br)o2)C(=O)S1`, the inhibition of ligand binding was 12% (inactive) (at 10 µM) and 13% (binding inhibition, at 0.1 µM).
With `CCC(=O)Oc1ccc(C(CC)C(CC)c2ccc(OC(=O)CC)cc2)cc1` (stereo not given), the inhibition of ligand binding is, setting by setting: (at 10 µM) 80% (active); (binding inhibition, at 0.1 µM) 89%.
